In all, about 5,500 compounds went through this assay and about 2,000 (36%) were called active. About 18% were inconclusive and are not listed. No stated cut-off is given here; in the data, active means normalized growth mostly below about 0.91 (no sharp cut-off); inconclusive means no clear call, values can overlap the other calls; inactive means mostly above about 0.92. This is one part of the list.
Test: chemical genetic growth profiling, strain panel (AID 1159580);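 further: tested at 20 µM; growth read once vehicle control cultures reached saturation at 30 °C; 1 = growth at the plate median or of vehicle wells; lower values mean less growth of the strain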
Conditions: growth OD
[1] = S. cerevisiae deletion strains, locus YDL101C, strain DUN1, active compounds read low
[2] = S. cerevisiae deletion strains, locus YHR030C, strain SLT2, active compounds read low

Measured: normalized growth

S=C(NNC(=S)NC1CC2C=CC1C2)Nc1ccc(Br)c(Cl)c1 (configuration not stated)
inactive: S. cerevisiae deletion strains, locus YAR019C, strain CDC15, active compounds read low 0.981 | S. cerevisiae deletion strains, locus YBL105C, strain PKC1, active compounds read low 0.987 | S. cerevisiae deletion strains, locus YBR135W, strain CKS1, active compounds read low 0.986 | S. cerevisiae deletion strains, locus YBR136W, strain MEC1, active compounds read low 0.976 | S. cerevisiae deletion strains, locus YBR160W, strain CDC28, active compounds read low 0.984 | S. cerevisiae deletion strains, locus YDL017W, strain CDC7, active compounds read low 0.986 | S. cerevisiae deletion strains, locus YDL028C, strain MPS1, active compounds read low 0.979 | [1] 0.989 | S. cerevisiae deletion strains, locus YDL108W, strain KIN28, active compounds read low 0.989 | S. cerevisiae deletion strains, locus YDL132W, strain cdc53, active compounds read low 0.987 | S. cerevisiae deletion strains, locus YDL214C, strain PRR2, active compounds read low 0.948 | S. cerevisiae deletion strains, locus YDR052C, strain DBF4, active compounds read low 0.994 | S. cerevisiae deletion strains, locus YDR054C, strain cdc34, active compounds read low 0.976 | S. cerevisiae deletion strains, locus YDR226W, strain ADK1, active compounds read low 0.982 | S. cerevisiae deletion strains, locus YDR477W, strain SNF1, active compounds read low 0.932 | S. cerevisiae deletion strains, locus YER123W, strain YCK3, active compounds read low 0.931 | S. cerevisiae deletion strains, locus YER133W, strain GLC7, active compounds read low 0.922 | S. cerevisiae deletion strains, locus YFL009W, strain cdc4, active compounds read low 0.98 | S. cerevisiae deletion strains, locus YFL029C, strain CAK1, active compounds read low 0.982 | S. cerevisiae deletion strains, locus YFR003C, strain YPI1, active compounds read low 0.985 | S. cerevisiae deletion strains, locus YFR019W, strain FAB1, active compounds read low 0.993 | S. cerevisiae deletion strains, locus YFR028C, strain CDC14, active compounds read low 0.986 | S. cerevisiae deletion strains, locus YGR040W, strain KSS1, active compounds read low 0.939 | S. cerevisiae deletion strains, locus YGR052W, strain FMP48, active compounds read low 0.954 | S. cerevisiae deletion strains, locus YGR092W, strain DBF2, active compounds read low 0.922 | [2] 0.889 | S. cerevisiae deletion strains, locus YHR079C, strain IRE1, active compounds read low 0.954 | S. cerevisiae deletion strains, locus YHR082C, strain KSP1, active compounds read low 1.03 | S. cerevisiae deletion strains, locus YHR205W, strain SCH9, active compounds read low 0.972 | S. cerevisiae deletion strains, locus YIL147C, strain SLN1, active compounds read low 0.983 | S. cerevisiae deletion strains, locus YJL095W, strain BCK1, active compounds read low 0.927 | S. cerevisiae deletion strains, locus YJL128C, strain PBS2, active compounds read low 0.943 | S. cerevisiae deletion strains, locus YJL157C, strain FAR1, active compounds read low 0.927 | S. cerevisiae deletion strains, locus YJR016C, strain ILV3, active compounds read low 0.984 | S. cerevisiae deletion strains, locus YJR066W, strain TOR1 (second series), active compounds read low 0.972 | S. cerevisiae deletion strains, locus YJR066W, strain TOR1, active compounds read low 1.05 | S. cerevisiae deletion strains, locus YKL048C, strain ELM1, active compounds read low 0.982 | S. cerevisiae deletion strains, locus YKL067W, strain YNK1, active compounds read low 0.94 | S. cerevisiae deletion strains, locus YKL101W, strain HSL1, active compounds read low 0.961 | S. cerevisiae deletion strains, locus YKL193C, strain SDS22, active compounds read low 0.975 | S. cerevisiae deletion strains, locus YKL203C, strain TOR2, active compounds read low 0.994 | S. cerevisiae deletion strains, locus YLR113W, strain HOG1, active compounds read low 0.896 | S. cerevisiae deletion strains, locus YLR133W, strain CKI1, active compounds read low 0.959 | S. cerevisiae deletion strains, locus YLR403W, strain SFP1, active compounds read low 0.939 | S. cerevisiae deletion strains, locus YML070W, strain DAK1, active compounds read low 0.942 | S. cerevisiae deletion strains, locus YMR001C, strain CDC5, active compounds read low 0.984 | S. cerevisiae deletion strains, locus YMR205C, strain PFK2 (second series), active compounds read low 0.957 | S. cerevisiae deletion strains, locus YMR277W, strain FCP1, active compounds read low 0.983 | S. cerevisiae deletion strains, locus YNL006W, strain LST8, active compounds read low 0.984 | S. cerevisiae deletion strains, locus YNL020C, strain ARK1, active compounds read low 0.952 | S. cerevisiae deletion strains, locus YNL161W, strain CBK1, active compounds read low 0.982 | S. cerevisiae deletion strains, locus YNL183C, strain NPR1, active compounds read low 1.04 | S. cerevisiae deletion strains, locus YNL207W, strain RIO2, active compounds read low 0.977 | S. cerevisiae deletion strains, locus YNL222W, strain SSU72, active compounds read low 0.991 | S. cerevisiae deletion strains, locus YNL307C, strain MCK1 (second series), active compounds read low 0.956 | S. cerevisiae deletion strains, locus YOL078W, strain AVO1, active compounds read low 0.984 | S. cerevisiae deletion strains, locus YOL136C, strain PFK27, active compounds read low 0.964 | S. cerevisiae deletion strains, locus YOR061W, strain CKA2, active compounds read low 0.947 | S. cerevisiae deletion strains, locus YOR119C, strain RIO1, active compounds read low 0.994 | S. cerevisiae deletion strains, locus YOR231W, strain MKK1, active compounds read low 0.963 | S. cerevisiae deletion strains, locus YOR329C, strain SCD5, active compounds read low 0.993 | S. cerevisiae deletion strains, locus YPL031C, strain PHO85, active compounds read low 0.928 | S. cerevisiae deletion strains, locus YPL153C, strain RAD53, active compounds read low 0.932 | S. cerevisiae deletion strains, locus YPL204W, strain HRR25, active compounds read low 0.939 | S. cerevisiae deletion strains, locus YPL209C, strain IPL1, active compounds read low 0.986 | S. cerevisiae deletion strains, locus YPL256C, strain CLN2, active compounds read low 0.987 | S. cerevisiae deletion strains, locus YPR025C, strain CCL1, active compounds read low 0.987 | S. cerevisiae deletion strains, locus YPR106W, strain ISR1, active compounds read low 0.981 | S. cerevisiae deletion strains, locus YPR111W, strain DBF20, active compounds read low 0.983 | S. cerevisiae deletion strains, strain NNK1, active compounds read low 0.983 | S. cerevisiae deletion strains, strain TSCII, active compounds read low 0.985

Cc1cccc(NC(=S)NC2CC3C=CC2C3)c1 (configuration not stated)
inactive: S. cerevisiae deletion strains, locus YAL013W, strain DEP1, active compounds read low 0.939 | S. cerevisiae deletion strains, locus YBR229C, strain ROT2, active compounds read low 0.998 | S. cerevisiae deletion strains, locus YCL061C, strain MRC1, active compounds read low 0.979 | [1] 0.985 | S. cerevisiae deletion strains, locus YDR150W, strain NUM1, active compounds read low 1.01 | S. cerevisiae deletion strains, locus YGR078C, strain PAC10, active compounds read low 0.978 | S. cerevisiae deletion strains, locus YGR229C, strain SMI1, active compounds read low 0.987 | [2] 0.91 | S. cerevisiae deletion strains, locus YHR087W, strain rtc3, active compounds read low 1.02 | S. cerevisiae deletion strains, locus YJR043C, strain POL32, active compounds read low 0.926 | S. cerevisiae deletion strains, locus YJR075W, strain HOC1, active compounds read low 0.994 | S. cerevisiae deletion strains, locus YLR058C, strain SHM2 (second series), active compounds read low 0.993 | S. cerevisiae deletion strains, locus YLR262C, strain YPT6, active compounds read low 0.825 | S. cerevisiae deletion strains, locus YML094W, strain GIM5, active compounds read low 0.882 | S. cerevisiae deletion strains, locus YMR219W, strain ESC1, active compounds read low 0.984 | S. cerevisiae deletion strains, locus YMR263W, strain SAP30, active compounds read low 0.949 | S. cerevisiae deletion strains, locus YMR307W, strain GAS1, active compounds read low 0.688 | S. cerevisiae deletion strains, locus YNL128W, strain TEP1, active compounds read low 0.977 | S. cerevisiae deletion strains, locus YNL153C, strain GIM3, active compounds read low 0.98 | S. cerevisiae deletion strains, locus YNL298W, strain CLA4 (second series), active compounds read low 0.85 | S. cerevisiae deletion strains, locus YNL322C, strain KRE1, active compounds read low 0.993 | S. cerevisiae deletion strains, locus YNR030W, strain Alg12, active compounds read low 0.897 | S. cerevisiae deletion strains, locus YPL055C, strain LGE1, active compounds read low 0.913 | S. cerevisiae deletion strains, locus YPL241C, strain CIN2, active compounds read low 0.91 | S. cerevisiae deletion strains, locus YPR135W, strain CTF4, active compounds read low 0.814 | S. cerevisiae strains, strain wild type, active compounds read low 0.927
active: S. cerevisiae deletion strains, locus YDL134C, strain PPH21, active compounds read low 0.904 | S. cerevisiae deletion strains, locus YEL061C, strain CIN8, active compounds read low 0.905 | S. cerevisiae deletion strains, locus YLR039C, strain RIC1, active compounds read low 0.685 | S. cerevisiae deletion strains, locus YLR085C, strain ARP6, active compounds read low 0.435 | S. cerevisiae deletion strains, locus YOL006C, strain TOP1, active compounds read low 0.182

— PubChem BioAssay AID1159580 (chemical genetic matrix, 2015)
